# Measured values as given in the OligoGym collection.
# Target: ZNF548
# Assay: pooled miR-30 sensor sort-seq; sequence = guide strand
# Conditions: shRNA
# Also: reference of the scale not given here.
row,Sequence,sensor-assay potency score (higher = more potent)
1,TTCACTAGTGTGAACTGTCTGA,0.39
2,TAACCTCTGACACTCCTACAGA,-0.754
3,ATTCATAAGACCTTTCTCCTGT,0.892
4,TGTCTAACAAATGTGGAGCTGT,0.213
5,TCAACAAATGAATAGCTGCAGG,-0.782
6,TTCTCTGTCCTCTGTGTCCCTG,-0.777
7,TTATAAGGTCTTTCTCCGGTGT,-0.00393

# Target: ZNF550
# Assay: as above
# Conditions: shRNA
row,Sequence,sensor-assay potency score (higher = more potent)
1,TTTCATTCCAGTGTGAACCCTC,0.423
2,TGCTGTATGAGTTCTGAGCTGC,0.178
3,TTGTGGAGGTCTGTCTCCGGTG,-1.27
4,TTTACCTTTCTGCATTTCCAAA,-1.66
5,TTGAGCTCTGGCTAAAGGCTTT,-0.685
6,TTCATGGAGAACATCTGCTGAT,0.0411
7,TTCGACATTGACTACACTCATA,-1.1
8,TCTGTCACCTAGTGAAACCAGA,-0.609
9,TGCTGCATGAGGTACGACCTGC,-0.586
10,TTGAGGTTGAAGATTCCAGAGT,-1.04
11,ATTCATGGAGAACATCTGCTGA,-0.38
12,ATGAGTTCTGAGCTGCATCTGA,-0.453

# Target: ZNF583
# Assay: as above
# Conditions: shRNA
row,Sequence,sensor-assay potency score (higher = more potent)
1,TATAACTAAGATGTCTTGCTCC,0.322
2,TTCGGTAACTTTTCTTTTGTGG,0.115
3,TTCTTCATATGTCTCTTGCTTT,-0.61
4,TTTCTTTTCTACATAGACTTTC,-0.596
5,TACCTCTTGACTTCCCAGCTGG,0.168
6,TTTCTTTTGTGGTTCATGCTTA,0.129
7,TTGACTAAGATGTACCTCTTGA,0.141
8,TTTTTTACATTCTTTACACTGA,0.132
9,TTTTCTACATAGACTTTCCTAT,-0.369
10,TATATCAAAGATTGTATCCTGG,0.513
11,TTTTACATTCTTTACACTGATA,-0.826
12,TTCTCCAACATCACTTTCCTGT,0.0692

# Target: ZNF592
# Assay: as above
# Conditions: shRNA
row,Sequence,sensor-assay potency score (higher = more potent)
1,TTTGTCATGCTCTCGTCCCCTT,-0.419
2,TAATGTGGTCTTTCTCCGCTTC,-0.0177
3,TTCTGCACGAACAAGAGTGGGC,-0.174
4,TTTAGAACTCTCTTTAGTGGGC,0.465
5,ATTCTCTCTAGTCTCCATGGGC,-0.404
6,TTGAACTCCAAAGCTTCCCCGA,-0.465
7,TTAGTGACACTAGCCACTCTTT,-0.994
8,TGATGCAGCAACACTGTGGGGG,0.194
9,TTGTCCTCTGGAAATGTGCAGC,-0.92
